About 79,000 compounds went through this panel and 15% of them were active in at least one assay; those are over-represented in the sample as a whole. A number with no mark means an inactive call. The source made the active and inactive calls. Rule as the data show it: active = growth inhibition above about 70%; inactive = the rest.
Test: NCI Yeast Anticancer Drug Screen. Data for the bub3 strain (AID 167)
Conditions: S. cerevisiae bub3 mutant strain, at 50.0 µM, stronger effect = higher value
How it was run: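 Readout: yeast growth inhibition, expressed relative to vehicle-only wells. The test organism is a mutant strain from a panel with lesions in DNA repair or checkpoint genes.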

Row | Structure (SMILES) | growth inhibition
1 | OCC(CBr)(CBr)CBr | 4.45%
2 | COc1cc(C(c2cc3c(cc2OC(C)=O)OCO3)C(C(C)=O)C(C)=O)cc(OC)c1OC (stereo not given) | 4.35%
3 | COc1ccc2c(c1)CCCN2C(N)=Nc1ccc([N+](=O)[O-])cc1 | -1.95%
4 | Cc1cc(S(=O)(=O)Nc2n[nH]c(Nc3ccccc3)n2)c(S)cc1Cl | 12.9%
5 | O=C(O)c1ccc2c(c1)CC1(C2)Cc2ccccc2C1=O (stereo not given) | 6.15%
6 | O=c1[nH]c2cc(Cl)ccc2nc1/C=C(\O)c1ccc(O)cc1 | -20%
7 | CCNCCCCNCC | -3.85%
8 | CCN(CC)C1=Nc2ccccc2N(c2ccccc2)C(SC)=C1 | 2.25%
9 | C[N+](C)(C)C1C2(CCCCC2)NC(=O)C12CCCCC2 (stereo not given) | -5.85%
10 | COc1cc2c(cc1OC)C(C#N)(C(c1ccccc1)c1ccccc1)N(C(=O)c1ccccc1)C=C2 (stereo not given) | -0.7%
11 | c1ccc2c(c1)Oc1ccccc1S2 | 7.35%
12 | Oc1ccc2ccccc2c1CNC1CCCCC1 | 29.7%
13 | CCN(CC)CCOC(=O)Cc1cccc2c(=O)cc(-c3ccc(OC)cc3)oc12 | -10.2%
14 | CCC(CC)(C[NH-])C[NH-].[Cl][Pt+2][Cl] | 18.2%
15 | COc1cc(Nc2cnc3cc(N)ccc3n2)cc(OC)c1OC | -9.65%
16 | O=c1[nH]c(=O)n(C2CC(O)C(CO)O2)cc1OC/C=C/Cc1ccccc1 (stereo not given) | -10.4%
17 | CC1=N/C(=C/c2ccc3c(c2)OCO3)C(=O)O1 | -4.6%
18 | CCOC(=O)C(SC(Cl)(S(=O)(=O)c1ccccc1)S(=O)(=O)c1ccccc1)C(=O)OCC | -13%
19 | CC/C=C(\C)C(C#N)(CCC)C(=O)OCC (stereo not given) | -25.6%
20 | C/C(=N\Nc1ccc([N+](=O)[O-])cn1)c1ccccn1 | 12.2%

Row | Structure (SMILES) | growth inhibition
21 | N#Cc1c(C(F)(F)F)cc(-c2cccs2)nc1SC(C(=O)Nc1c(F)cccc1F)c1ccccc1 (stereo not given) | 15%
22 | CC1OC(c2ccc3c(c2O)C(=O)C2=C(C3=O)C3(O)C(=O)CC(C)(O)CC3(O)C=C2)CC(O)C1O (stereo not given) | -21.8%
23 | Cc1n[nH]c2ccccc2c1=O | -23.6%
24 | Cc1cc(N2CCCCC2)nc2ccc(Cc3ccc4nc(N5CCCCC5)cc(C)c4c3)cc12 | -47.4%
25 | Oc1ccc2c(c1)CCC2 | -10.8%
26 | COc1c(NC(=O)c2c(Br)c(Br)c(Br)c(Br)c2C(=O)O)cccc1[N+](=O)[O-] | -1.2%
27 | COc1nc2[nH]ccc2c(=O)n1C | -10.4%
28 | OC1CCC2CCCCC2C1 (stereo not given) | -1.95%
29 | CC(C)/C=C1\CCC(CN(C)C)C1=O (stereo not given) | 75% (active)
30 | OCc1ccccc1C(c1ccc(O)cc1)c1ccc(O)cc1 | 12.7%
31 | CC1CCC2C(C(=O)O[C@H]3C4CCO[C@@H](OC5OC(CO)C(O)C(O)C5O)C4[C@@]4(CO)O[C@@H]34)=CO[C@@H](OC3OC(CO)C(O)C(O)C3O)C12 (stereo not given in full) | 22.6%
32 | C=CCCCCC1CCC2CCC(CCCCC=C)N12 (stereo not given) | 49.4%
33 | O=[n+]1c(-c2ccccc2)c(-c2ccccc2)n([O-])c2cc3ccccc3cc21 | 6.05%
34 | O=C(Nc1nc2ccc([N+](=O)[O-])cc2s1)C(=O)C(C(=O)c1ccccc1F)C1OC(=O)c2ccccc21 (stereo not given) | 38.5%
35 | O=c1c2cc([N+](=O)[O-])ccc2[nH]n1Cc1ccccn1 | -13.9%
36 | COc1cc(C[S+]2CCCC2)c(SC)cc1C[S+]1CCCC1 | 24.1%
37 | O=C(NNC(=O)C(F)(F)F)C(F)(F)F | -12.8%
38 | COC(=O)C1(C(=O)OC)O[C@@H](c2ccccc2)[C@H]2C(=O)N(C)C(=O)[C@H]21 | -1.1%
39 | CC(=O)NC1C(SC(=O)NCCCl)OC(COC(C)=O)C(OC(C)=O)C1OC(C)=O (stereo not given) | -27.3%
40 | CS(=O)(=O)OCCC(O)COS(C)(=O)=O (stereo not given) | -12.5%

Test: NCI Yeast Anticancer Drug Screen. Data for the mlh1 rad18 strain (AID 175)
Conditions: S. cerevisiae mlh1 rad18 strain growth inhibition; at 50.0 µM; stronger effect = higher value
How it was run: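 Steps: expose repair-defective yeast to compound; measure growth; express inhibition against vehicle-treated controls.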

Row | Structure (SMILES) | growth inhibition
41 | OCC(CBr)(CBr)CBr | -3.85%
42 | COc1cc(C(c2cc3c(cc2OC(C)=O)OCO3)C(C(C)=O)C(C)=O)cc(OC)c1OC (stereo not given) | -1.8%
43 | COc1ccc2c(c1)CCCN2C(N)=Nc1ccc([N+](=O)[O-])cc1 | -7.7%
44 | Cc1cc(S(=O)(=O)Nc2n[nH]c(Nc3ccccc3)n2)c(S)cc1Cl | 19.6%
45 | O=C(O)c1ccc2c(c1)CC1(C2)Cc2ccccc2C1=O (stereo not given) | -2.75%
46 | O=c1[nH]c2cc(Cl)ccc2nc1/C=C(\O)c1ccc(O)cc1 | 13.7%
47 | CCNCCCCNCC | 2.3%
48 | CCN(CC)C1=Nc2ccccc2N(c2ccccc2)C(SC)=C1 | 14.5%
49 | C[N+](C)(C)C1C2(CCCCC2)NC(=O)C12CCCCC2 (stereo not given) | -2.9%
50 | COc1cc2c(cc1OC)C(C#N)(C(c1ccccc1)c1ccccc1)N(C(=O)c1ccccc1)C=C2 (stereo not given) | 30.9%
51 | c1ccc2c(c1)Oc1ccccc1S2 | -0.3%
52 | Oc1ccc2ccccc2c1CNC1CCCCC1 | -26.6%
53 | CCN(CC)CCOC(=O)Cc1cccc2c(=O)cc(-c3ccc(OC)cc3)oc12 | -45.4%
54 | CCC(CC)(C[NH-])C[NH-].[Cl][Pt+2][Cl] | -7.95%
55 | COc1cc(Nc2cnc3cc(N)ccc3n2)cc(OC)c1OC | -45.5%
56 | O=c1[nH]c(=O)n(C2CC(O)C(CO)O2)cc1OC/C=C/Cc1ccccc1 (stereo not given) | -20.7%
57 | CC1=N/C(=C/c2ccc3c(c2)OCO3)C(=O)O1 | 14%
58 | CCOC(=O)C(SC(Cl)(S(=O)(=O)c1ccccc1)S(=O)(=O)c1ccccc1)C(=O)OCC | -14.6%
59 | CC/C=C(\C)C(C#N)(CCC)C(=O)OCC (stereo not given) | -31.7%
60 | C/C(=N\Nc1ccc([N+](=O)[O-])cn1)c1ccccn1 | -1.3%

Row | Structure (SMILES) | growth inhibition
61 | N#Cc1c(C(F)(F)F)cc(-c2cccs2)nc1SC(C(=O)Nc1c(F)cccc1F)c1ccccc1 (stereo not given) | 25.9%
62 | CC1OC(c2ccc3c(c2O)C(=O)C2=C(C3=O)C3(O)C(=O)CC(C)(O)CC3(O)C=C2)CC(O)C1O (stereo not given) | -5.5%
63 | Cc1n[nH]c2ccccc2c1=O | -9.95%
64 | Cc1cc(N2CCCCC2)nc2ccc(Cc3ccc4nc(N5CCCCC5)cc(C)c4c3)cc12 | 27.5%
65 | Oc1ccc2c(c1)CCC2 | -19.6%
66 | COc1c(NC(=O)c2c(Br)c(Br)c(Br)c(Br)c2C(=O)O)cccc1[N+](=O)[O-] | 17.1%
67 | COc1nc2[nH]ccc2c(=O)n1C | 17.4%
68 | OC1CCC2CCCCC2C1 (stereo not given) | 2.85%
69 | CC(C)/C=C1\CCC(CN(C)C)C1=O (stereo not given) | 85.8% (active)
70 | OCc1ccccc1C(c1ccc(O)cc1)c1ccc(O)cc1 | 5.15%
71 | CC1CCC2C(C(=O)O[C@H]3C4CCO[C@@H](OC5OC(CO)C(O)C(O)C5O)C4[C@@]4(CO)O[C@@H]34)=CO[C@@H](OC3OC(CO)C(O)C(O)C3O)C12 (stereo not given in full) | 19.6%
72 | C=CCCCCC1CCC2CCC(CCCCC=C)N12 (stereo not given) | 35.9%
73 | O=[n+]1c(-c2ccccc2)c(-c2ccccc2)n([O-])c2cc3ccccc3cc21 | 26.4%
74 | O=C(Nc1nc2ccc([N+](=O)[O-])cc2s1)C(=O)C(C(=O)c1ccccc1F)C1OC(=O)c2ccccc21 (stereo not given) | 27.8%
75 | O=c1c2cc([N+](=O)[O-])ccc2[nH]n1Cc1ccccn1 | 3.8%
76 | COc1cc(C[S+]2CCCC2)c(SC)cc1C[S+]1CCCC1 | 23.1%
77 | O=C(NNC(=O)C(F)(F)F)C(F)(F)F | -2%
78 | COC(=O)C1(C(=O)OC)O[C@@H](c2ccccc2)[C@H]2C(=O)N(C)C(=O)[C@H]21 | 13.8%
79 | CC(=O)NC1C(SC(=O)NCCCl)OC(COC(C)=O)C(OC(C)=O)C1OC(C)=O (stereo not given) | -4.3%
80 | CS(=O)(=O)OCCC(O)COS(C)(=O)=O (stereo not given) | 4.1%
